Experimental data from the supplement of paper PMC4954754.
± gives the uncertainty stated by the source.

System: HEK293T-Rex ERSE-FLuc
Assay: ERSE-FLuc reporter activation, triplicate confirmation, relative to 500 nM thapsigargin (% of thapsigargin); higher = stronger ATF6/ERSE reporter activation
Settings: 6.8 µM; 18 h; screen: confirmation
Protocol: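 HEK293T-Rex cells stably expressing the ERSE-firefly luciferase (BiP promoter, ATF6-preferring) or XBP1-splicing Renilla luciferase (IRE1/XBP1s) reporter, 1536-well plates, compound at 6.8 µM for 18 hr at 37 °C; luminescence read […] and expressed as % activation = 100*(compound - median DMSO)/(median 500 nM thapsigargin - median DMSO). Primary screen was single-pass; confirmation screen in triplicate (mean ± SD).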

| SMILES | ERSE-FLuc reporter activation |
| --- | --- |
| N#C/C(=C(/O)c1cc(-c2ccccc2)nc2ccccc12)c1nc2ccccc2[nH]1 | 31.1 ± 13 |
| COc1cc(/C=C/c2ccc(O)c(OC)c2)ccc1O | 35.9 ± 9.1 |
| O=C(N/N=C/c1ccc(O)c(O)c1)c1cccc(Cl)c1 | 32.8 ± 3.2 |
| Cc1ccc(NC(=O)/C=C/c2ccco2)nc1 | 27.9 ± 7.1 |
| COc1ccc(-c2cc(C(=O)Nc3cc(C)ccc3O)on2)cc1OC | 33.8 ± 1.9 |
| COc1ccc(/C=C/c2ccc3cccc(OC(C)=O)c3n2)cc1OC(C)=O | 39.7 ± 5.5 |
| COc1ccc(/C=C(\C#N)c2nc3ccccc3n2C)cc1 | 38.1 ± 7.2 |
| COc1cccc(-c2nc3ccc(N)cc3[nH]2)c1 | 32.8 ± 4.8 |
| O=C(/C=C/c1ccccc1)Nc1ccc(Br)cn1 | 27.6 ± 6.8 |
| CCCCCC(=O)Nc1ccc(C(=O)Nc2ccccc2O)cc1 | 44.9 ± 11 |
| CCc1ccc(NC(=O)/C=C/c2ccco2)cc1 | 29.1 ± 4 |
| COc1ccccc1/C=C/C(=O)Nc1ccc(Cl)cn1 | 27.9 ± 6.6 |
| COc1cccc(C2=NOC(C(=O)Nc3cc(C)ccc3O)C2)c1 (stereo not given) | 30.3 ± 8.3 |
| O=C(NCCc1ccc(O)cc1)c1ccc2nc(-c3csc4ccccc34)sc2c1 | 103 ± 23 |
| O=c1[nH]c(/C=C2\C=Nc3ccccc32)c(O)n1-c1ccc(Cl)cc1 | 41.4 ± 5.5 |
| O=c1[nH]c(COc2ccccc2)nc2sc3c(c12)CCCC3 | 39 ± 5.3 |
| Cc1ccc(O)c(NC(=O)CCc2ccccc2)c1 | 63.24 ± 0.61 |
| O=C(Nc1nc2c(s1)CCCC2)c1cccc2ccccc12 | 33.8 ± 2.4 |
| Nc1ccccc1NC(=O)c1ccc(C(=O)Nc2ccccc2N)cc1 | 25.1 ± 3.8 |
| O=C(Nc1ccccc1O)c1ccc(NS(=O)(=O)c2cccc3cccnc23)cc1 | 25.6 ± 8.1 |

| SMILES | ERSE-FLuc reporter activation |
| --- | --- |
| O=C(NCCCn1ccnc1)c1cc(-c2cccs2)on1 | 42.5 ± 6.9 |
| C(=C\c1ccccc1)/C=N/Nc1nc2ccccc2[nH]1 | 27.2 ± 3.8 |
| CCN1C(=O)/C(=C\c2ccc(O)cc2O)SC1=S | 36.3 ± 8.3 |
| Nc1nc(Nc2ccc(Cl)c(Cl)c2)nc2ccccc12 | 43.5 ± 3.9 |
| Cc1ccn2cc(-c3ccc(O)c(O)c3)nc2c1 | 36.4 ± 12 |
| CN(C)c1ccc(/C=C(/C#N)C(=O)Nc2ccc(O)cc2)cc1 | 33.3 ± 5 |
| Cn1cccc1/C=C1/SC(=Nc2ccccc2)NC1=O | 37.4 ± 1.9 |
| O=[N+]([O-])c1ccccc1NC(=S)N/N=C/c1ccc(O)c(O)c1 | 33.2 ± 4.3 |
| COc1ccc(/C=N/NC(=O)c2cccc(F)c2)cc1Br | 35.4 ± 1.5 |
| COc1ccc(-c2csc(N(CC3CCCO3)C(=O)CCl)n2)cc1 (stereo not given) | 25.3 ± 4.3 |
| OCCNc1nc(Nc2ccc(Br)cc2)nc2ccccc12 | 54.2 ± 16 |
| C=CCn1c(N2CCC(C(=O)NCCc3ccc(O)c(O)c3)CC2)nc2ccccc21 | 28.9 ± 6.2 |
| Cc1ccc(O)c(NC(=S)NC(=O)/C=C/c2ccco2)c1 | 27 ± 5.2 |
| Nc1cn(-c2ccccc2)nc1-c1cccs1 | 28.6 ± 6.5 |
| CC1(C)Cc2ccccc2/C(=C/C(=O)C(=O)N/N=C/c2ccc(O)c(O)c2)N1 | 30.1 ± 8.7 |
| O=C1N/C(=C\c2ccc(O)cc2)C(O)=C1C=NCc1ccccc1 | 27.6 ± 6.4 |
| Nc1ccc2nc(-c3ccc(Br)cc3)[nH]c2c1 | 36.7 ± 10 |
| Cc1cc2nc(-c3ccc(SCC#N)nc3)[nH]c2cc1C | 26.8 ± 1.7 |
| COc1ccccc1-c1cc(C(=O)Nc2cc(C)ccc2O)no1 | 29.1 ± 4 |
| CCCCCCc1ccc(-c2ncc(N)cn2)cc1 | 33.2 ± 4.7 |
